Rows were chosen to be rich in hits. Some 6.6% of all compounds tested hit in one or more screens of this group.
SW480 rereplic = A quantitative high throughput screen for small molecules that induce DNA re-replication in SW480 colon adenocarcinoma cells; AID 624297, 2012; 340,000 tested, 1.8% active; Potency, µM (top dose mostly 46.1 µM), inactives show at the highest dose re-replication activation, actives largely listed as activators; SW480 DNA re-replication, Hoechst DNA content imaging, 48 h; further: % of control where 0% means no effect; nearly all actives have a fitted effect of over 55% in size
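DNA re-replication was detected as more nuclei of elevated Hoechst intensity after 48 hr exposure to compound (23 nL pinned per well of 250 cells).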
KB-V1 cytotox = qHTS assay for MDR1-selective chemotherapeutics: Primary screen using the drug-selected MDR subline cells KB-V1; KB-V1 MDR cells viability, CellTiter-Glo, 72 h; Potency, µM (highest dose often 46.1 µM), hits mostly cytotoxic; 400,000 tested, 3.4% active; further: on the % scale 0 is the no-effect control and ±100 the full control effect; nearly all actives have a fitted effect of over 60% in size
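Potencies derive from concentration-effect curves fitted to normalized luminescence (CellTiter-Glo) of KB-V1 cells treated for 72 h at 37 degrees C in phenol-red-free DMEM containing 10% FBS.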
RGS4 inh = Inhibitors of Regulator of G Protein Signaling (RGS) 4: qHTS | Regulator of G-protein signaling 4 (Homo sapiens), P49798 | Transcreener GDP fluorescence polarization, RGS4-accelerated GTP hydrolysis | Potency, µM (doses to about 114 µM), for inactives: top-dose activity change, negative = inhibition, usual class: inhibitors | 390,000 tested, 0.039% active | AID 504845, 2011; further: on the % scale 0 is the no-effect control and ±100 the full control effect; nearly all actives have a fitted effect of over 75% in size
Target sequence (P49798 whole entry, looked up): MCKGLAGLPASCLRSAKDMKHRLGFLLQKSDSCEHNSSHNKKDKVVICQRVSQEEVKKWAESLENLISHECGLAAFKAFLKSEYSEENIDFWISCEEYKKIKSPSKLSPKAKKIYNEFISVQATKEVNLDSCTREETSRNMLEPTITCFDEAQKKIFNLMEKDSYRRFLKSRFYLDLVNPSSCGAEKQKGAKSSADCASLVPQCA
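MLSMR compounds (23 nl, pin-transferred) preincubated 10 min at room temperature with a 500nM (2x) first reagent, then RGS4 at 900nM (2x) plus Transcreener GDP mix added; fluorescence polarization (620/688 nm) read before and after 90 min at 30 °C.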
PTAP TSG101 blk = qHTS Assay for Iinhibitors of HIV-1 Budding by Blocking the Interaction of PTAP/TSG101; Fluorescence polarization, FITC-PTAP peptide / Tsg101 binding; Potency, µM (series often up to 115 µM), inactives show at the top dose activity change, negative = inhibition, hits mostly inhibitors; 340,000 tested, under 10 active; AID 493005, 2010; active means well fitted inhibition curve with a large enough effect in the main read-out, with a control signal flat, not every such curve was filed as active; inconclusive means small, poorly fitted or top-dose-only effect, or effect the other way, or a change in a side signal; inactive means no such curve, though single readings can be large or run the other way; further: % of control where 0% means no effect
Target sequence (Q99816 whole entry, looked up): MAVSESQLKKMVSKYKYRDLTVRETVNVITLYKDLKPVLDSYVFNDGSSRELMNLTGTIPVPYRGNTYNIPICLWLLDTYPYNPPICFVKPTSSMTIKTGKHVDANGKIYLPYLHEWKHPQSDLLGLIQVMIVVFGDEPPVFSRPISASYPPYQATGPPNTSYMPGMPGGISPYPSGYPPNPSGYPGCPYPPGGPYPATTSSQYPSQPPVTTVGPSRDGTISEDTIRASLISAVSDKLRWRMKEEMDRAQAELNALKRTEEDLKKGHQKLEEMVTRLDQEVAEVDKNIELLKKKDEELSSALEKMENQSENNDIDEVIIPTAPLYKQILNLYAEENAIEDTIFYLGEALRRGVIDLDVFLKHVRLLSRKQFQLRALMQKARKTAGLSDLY
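Steps: Tsg101 binding domain dispensed (10 uM final), compounds pinned in DMSO, FITC-labeled PTAP-motif peptide added (50 nM final); after 20 min binding at room temperature, polarization measured.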
MCF10A rereplic = A quantitative high throughput screen for small molecules that induce DNA re-replication in MCF 10a normal breast cells. Potency, µM (doses to about 46.1 µM), without a hit: at the highest dose activity, positive = re-replication, hits mostly activators. 350,000 tested, 2.9% active. MCF 10A DNA re-replication, Hoechst nuclear intensity, 48 h. AID 624296, 2012; further: % of control where 0% means no effect; nearly all actives have a fitted effect of over 50% in size
KB-3-1 cytotox = qHTS assay for MDR1-selective chemotherapeutics: Primary screen using the parental adenocarcinoma cell KB-3-1; KB-3-1 viability, CellTiter-Glo ATP luminescence, 72 h; 400,000 tested, 1.4% active; AID 1347075, 2019; Potency, µM (doses to about 46.1 µM), actives largely listed as cytotoxic; further: on the % scale 0 is the no-effect control and ±100 the full control effect; nearly all actives have a fitted effect of over 60% in size
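Parental KB-3-1 adenocarcinoma cells in phenol-red-free DMEM with 10% FBS were pin-treated with compounds at several concentrations, incubated 72 h at 37 °C, and viability read by CellTiter-Glo luminescence; concentration-effect curves were fitted after normalization.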
Starred values were filed as active, the others as inactive; i = inactive; ? = inconclusive; / = not tested or not shown; [ ] = remark or other dose. Unless noted, the call rests on the fitted dose curve; in most records, active means well fitted curve in the direction sought with a large enough effect; inconclusive means small, poorly fitted or top-dose-only effect, or another doubt; inactive means no such curve, though single readings can be large; an effect the other way counts as inactive or inconclusive. Potency means the concentration at half of the fitted maximal effect.

SMILES	SW480 rereplic	KB-V1 cytotox	RGS4 inh	PTAP TSG101 blk	MCF10A rereplic	KB-3-1 cytotox
CCN=c1scc(C)n1/N=C/c1cc(Br)c(O)c(Br)c1	-3%	?	-39%	1%	21µM*	?
Cc1cccc(N2CCN(c3ccc4cc(S(=O)(=O)N5CCC(C)CC5)ccc4n3)CC2)c1C	/	i	-11%	/	/	i
CCS(=O)(=O)N1CCc2cc(C(=O)NC(C)c3ccccc3)ccc21 (configuration not stated)	/	i	-5%	/	/	i
COc1ccc(C2(C(=O)N3CCC(n4nc(-c5ccccc5)oc4=O)CC3)CC2)cc1	-19%	i	3%	-2%	5%	i
CCN(CC)S(=O)(=O)c1csc(C(=O)Nc2ccccn2)c1	3%	23µM*	16%	-2%	4%	i
O=C(CSc1nnc(-c2ccccc2)c(-c2ccccc2)n1)NC1CCCC1	/	?	36%	/	/	i
CCC(C(=O)NCCc1ccc(C)cc1)n1nc(C)c2c(C)n(-c3ccccc3)nc2c1=O (configuration not stated)	?	i	-12%	-3%	-2%	i
Cc1ccc(-n2ncc(C(=O)Nc3cc(Cl)cc(Cl)c3)c2C2CCNCC2)cc1C	4.6µM*	i	3%	3%	?	i
O=C(Nc1ccc2sccc2c1)c1ccc(Cl)s1	-2%	i	-6%	0%	18µM*	i
CCOC(=O)/C(=C\C=C\c1ccccc1)NC(=O)c1ccccc1	-2%	4.6µM*	-6%	0%	-3%	i
CC1Cc2ccccc2N1C(=O)COC(=O)c1c2c(nc3ccccc13)CCCCC2 (configuration not stated)	?	9.2µM*	-38%	0%	21µM*	?
Cc1cc(Cl)ccc1OCC(=O)N1CCC(c2nc3ccccc3o2)CC1	/	/	20%	/	/	/
Cc1oc(-c2ccccc2F)nc1CSCC(=O)NC1CCCC1	2%	?	12%[11.4 µM]	-3%	8%	i
CCOC(=O)C(Cc1nc(OCc2ccccc2)cc(OCc2ccccc2)n1)=NO	12%	13µM*	1%	-1%	21µM*	21µM*
COc1ccc(-c2csc(NC(=S)NC(=O)/C=C/c3ccc(C(C)C)cc3)n2)cc1OC	?	i	-25%	-2%	0%	i
CCOC(=O)CSc1nc(-c2ccc(F)cc2)cc(C(F)(F)F)c1C#N	/	?	17%	/	/	i
Cc1ccc(-c2nnc(Nc3cccc(Cl)c3)c3ccccc23)cc1S(=O)(=O)NCC1CCCO1 (configuration not stated)	/	i	27%	/	/	i
S=c1[nH]nc(-c2cc(-c3ccccc3)n[nH]2)n1/N=C/c1ccccc1	?	i	-13%[56.9 µM]	-5%	?	i
Cc1sc2ncnc(NCC3CCCO3)c2c1C (configuration not stated)	3%[9.22 µM]	i	0%	-1%	3%	i
COc1ccccc1CNC(=O)C(=O)NCC(c1cccs1)S(=O)(=O)c1ccc(F)cc1 (configuration not stated)	/	?	-30%	/	/	i
CC(=O)Nc1ccc2c(c1)Cc1cc(N3C(=O)C=CC3=O)ccc1-2	13µM*	i	?	-5%	5.2µM*	?
CC(C)(CN1CCNCC1)NS(=O)(=O)c1ccc(Cl)cc1	4%	i	20%	-7%	12µM*	21µM*
CCOC(=O)c1cnc2c(ccc3ccccc32)c1Nc1ccccc1OCC	/	i	3%	/	/	i
COc1ccc(-c2cc3nc(-c4ccccc4)cc(N4CCC5(CC4)OCCO5)n3n2)cc1	23µM*	i	-2%	0%	20%	i
Nc1c2c(nc3sc4c(c13)CCCCC4)CCCCC2	-10%	8.2µM*	-3%	-2%	?	?
SMILES	SW480 rereplic	KB-V1 cytotox	RGS4 inh	PTAP TSG101 blk	MCF10A rereplic	KB-3-1 cytotox
CCn1c(SCC(=O)N2CCN(c3ccc(Cl)cc3)CC2)nc2ccccc2c1=O	-3%	2.6µM*	?	-6%	24%	i
CO/N=C/NC(=O)Cc1cn(-c2ncc(C(F)(F)F)cc2Cl)c2ccccc12	2%	13µM*	48%	-6%	-15%	?
C=C(C)COc1ccc(-c2[nH]ncc2Oc2ccccc2OCC)c(O)c1	?	i	26%	-15%	16µM*	?
O=C(/C=C/c1cccs1)N1CCCCC1	-10%	i	-23%	-5%	3%	i
COc1ccc(OC)c(-c2cc(C(=O)Nc3c(C)nn(Cc4ccccc4Cl)c3C)no2)c1	11%	i	-2%	-11%	15%	?
c1ccc(Cc2nnc3sc(C4COc5ccccc5O4)nn23)cc1 (configuration not stated)	-3%	15µM*	-41%	/	9%	i
COc1ccc(OC)c(N(CC(=O)NCc2ccccc2)S(=O)(=O)c2ccccc2)c1	/	i	-11%	/	/	i
c1ccc2c(N3CCCCC3)nc(N3CCCC3)nc2c1	2%	16µM*	0%	-1%	6%	i
CCN(CC)S(=O)(=O)c1ccc(NC(=O)c2ccc(OCC3CCCO3)cc2)cc1 (configuration not stated)	-18%	15µM*	-19%	-6%	?	i
CCOC(=O)[C@@H](C)NS(=O)(=O)N(Cc1ccccc1)[C@H](C(=O)OC)C(C)C	?	?	-15%	-4%	0%	i
CC(=O)c1ccccc1S(=O)(=O)N1CCN(c2nc(-c3cccs3)nc3ccccc23)CC1	/	/	22%	/	/	/
CCCNC(=O)c1c(NC(=O)c2ccccc2F)sc2c1CCCCC2	/	i	7%	/	/	i
CCc1ccc2oc(-c3cccc(NC(=O)C(C)(C)Oc4ccc(Br)cc4)c3)nc2c1	/	i	-8%	/	/	i
Cc1cc(N/N=C/c2ccccc2O)c2ccccc2n1	?	?	-9%	1%	12µM*	13µM*
CCOc1ccc(CCNc2cc(C)nc3ncnn23)cc1OCC	-8%	i	7%	-5%	0%	i
COc1cccc(N2CC(NC(=O)CCCc3ccccc3)CC2=O)c1 (configuration not stated)	/	/	24%	/	/	/
Cc1ccc(S(=O)(=O)N/N=C\c2cc3c(cc2Br)OCO3)cc1	?	i	-27%	-1%	4.6µM*	i

Source: PubChem BioAssay (National Center for Advancing Translational Sciences (NCATS))
